# Compound activity from PubChem BioAssay.
# Bead autofluor – compound fluorescence in toxin protease inhibitor counterscreen; compound autofluorescence counterscreen, microsphere flow cytometry; stronger effect = higher value; fluorescence intensity (concentration not given with the values); 360,000 compounds, 3.1% hits; AID 624483; in the data active = fluorescence intensity above about 16000; inconclusive = no clear call, values can overlap the other calls
# BoNT-A LC inh2 – BoNT/A light chain protease inhibitors, primary screen, biochemical, flow cytometry, MLPCN library; AID 588499, 2011; inhibition, % at 10 µM; 360,000 compounds, 0.17% hits; multiplex microsphere protease substrate cleavage; Botulinum neurotoxin type A light chain protease (Clostridium botulinum A str. ATCC 3502); note: plate controls were buffer without enzyme for full effect and enzyme alone for no effect
# Anthrax LF prot – Bacillus anthracis LF protease inhibitors, primary screen, biochemical, multiplex microsphere, MLPCN library. Lethal factor (Bacillus anthracis), P15917. AID 588501, 2011. 360,000 compounds, 0.12% hits. inhibition, % at 10 µM. multiplex microsphere protease cleavage assay; note: plate controls were buffer without enzyme for full effect and enzyme alone for no effect
# MazEF act – activators of E. coli MazEF toxin-antitoxin RNase, primary screen, biochemical, fluorescence, uHTS. Endoribonuclease toxin MazF (Escherichia coli (strain K12)), P0AE70. FAM/BHQ RNA-DNA oligo cleavage fluorescence, 5 h. activation, % at 20 µM. 350,000 compounds, 0.32% hits. AID 504720, 2011; in the data active = activation above about 50%
# Target sequence (P0AE70 whole entry, looked up): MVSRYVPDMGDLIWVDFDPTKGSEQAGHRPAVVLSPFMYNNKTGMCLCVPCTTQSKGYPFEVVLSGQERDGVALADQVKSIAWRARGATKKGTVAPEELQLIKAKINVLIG
# PriA SSB inh – inhibitors of Klebsiella pneumoniae PriA binding to SSB C-terminal tail, primary screen, biochemical, AlphaScreen. PriA–SSB C-terminal tail interaction (Klebsiella pneumoniae). AlphaScreen SSBct-PriA binding, biotinylated peptide. inhibition, % at 33 µM. 430,000 compounds, 0.6% hits; in the data active = inhibition mostly above about 37%, no sharp cut-off; inactive = mostly below about 20%;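 note: plate controls were negative control peptide for no effect and reference peptide for full effect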
# BoNT F protease – BoNT/F light chain protease inhibitors, primary screen, biochemical, flow cytometry, MLPCN library | Botulinum neurotoxin type F light chain protease (Clostridium botulinum) | Multiplex microsphere protease cleavage assay | inhibition, % at 10 µM | 360,000 compounds, 0.22% hits | AID 588497, 2011; in the data active = inhibition above about 35%, passing the limit was not always enough; inconclusive = no clear call, values can overlap the other calls; note: plate controls were buffer without enzyme for full effect and enzyme alone for no effect
# * = called active by the depositor; ? = inconclusive; nt = not tested or not shown; ! = not active in a repeat. In the library only some 3.3% were active in any assay of this set; here they are far more common. Cut-off read from the data, not from the text of the source, unless noted: active = inhibition above about 30%; inconclusive = no clear call, values can overlap the other calls; inactive = below that.
SMILES,Bead autofluor,BoNT-A LC inh2,Anthrax LF prot,MazEF act,PriA SSB inh,BoNT F protease
CCC(C)(C(=O)NC1CCCCC1)N(Cc1ccco1)C(=O)c1cnccn1 (configuration not stated),16804*,0,-5,7,-14,-2
Cc1ccc(Cn2c(CN3CCOCC3)nc3c2c(=O)[nH]c(=O)n3C)cc1,22053*,4,-2,1,-5,2
CS(=O)(=O)N1CCCc2ccc(NC(=O)c3ccccc3Br)cc21,nt,nt,nt,nt,-5,nt
CCc1ccc(C(=O)NCc2cccs2)s1,11231,1,-2,2,-12,-2
CCOC(=O)N1CCN(c2cc3nccnc3cc2F)CC1,22764*,?,0,-5,-9,-6
NC(=O)c1cc(S(=O)(=O)NCCCc2ccccc2)cs1,3770,0,-4,5,49*,22
CC(C)C[C@H](NS(=O)(=O)c1ccc(Br)cc1)C(=O)O,22565*,3,-2,2,4,1
Cc1nc2ccccc2[nH]c1=O,5297,-1,0,-19,-12,2
O=c1cc(CO)occ1OCc1cccc(F)c1,19821*,?,-1,4,-7,0
COc1ccc(/C=C2\CCCC(C(=O)C(F)(F)F)=C2O)cc1,3731,-1,-2,475*,-8,-10
COC(=O)c1ccc(/C=C(\C#N)c2nc(-c3ccc([N+](=O)[O-])cc3)cs2)cc1,nt,nt,nt,nt,1,nt
CCOC(=O)c1sc(=S)n(-c2ccc(C)cc2)c1N,4173,-4,-2,-4,-3,-18
O=c1ccc(-c2ccc(F)cc2)nn1CCCNS(=O)(=O)c1ccc(Cl)s1,nt,nt,nt,nt,-7,nt
COc1cccc(NC(=O)NCCCSC2CCCCC2)c1,21430*,-2,-3,2,-9,-4
O=C1C(c2ccc(F)cc2)N(CC2COc3ccccc3O2)C(=O)CN1C1CCCCC1 (configuration not stated),10837,0,-3,0,-10,8
CN(C)C(=O)Oc1ccc2ccccc2c1Cl,23669*,-1,-3,4,-12,-3
Cc1cc(C)nc(N2CCC(C(=O)NCc3ccco3)CC2)n1,8698,0,2,-7,-13,-4
Cc1ccccc1C(=O)NC(=S)Nc1ccccc1N1CCCC1,2641,-2,-2,4,39*,-14
CCCCCCNC(=O)Cc1nc2nc(C)cc(C)n2n1,20841*,3,-6,-3,-5,4
NCCn1ncc2c(N3CCOCC3)ncnc21,nt,nt,nt,nt,-6,nt
Fc1ccc2cccnc2c1F,nt,nt,nt,nt,27,nt
COc1ccc(C(=O)/C=C/c2ccc(-c3ccc(F)cc3)o2)cc1,nt,nt,nt,nt,8,nt
CCCOc1ccc(C2C(=O)N(C3CCCCC3)CC(=O)N2CCCOCC)cc1OC (configuration not stated),22919*,1,-4,2,3,-1
O=C(Cc1noc2ccccc12)N1CCN(c2ccccn2)CC1,nt,nt,nt,nt,-3,nt
COc1ccc(C(=O)Nc2nc3cc(OC)c(OC)cc3c(=O)[nH]2)cc1,25582*,-3,-2,34,-11,-5
SMILES,Bead autofluor,BoNT-A LC inh2,Anthrax LF prot,MazEF act,PriA SSB inh,BoNT F protease
Cc1ccc(C(O)=C2C(=O)C(=O)N(Cc3ccco3)C2c2cccs2)cc1 (configuration not stated),nt,nt,nt,nt,0,nt
COC(=O)c1[nH]c(C)c(C(O)=C2C(=O)C(=O)N(CCN(C)C)C2c2ccccc2OC)c1C (configuration not stated),nt,nt,nt,nt,-7,nt
COc1ccc(C(=O)Nc2sc(C)c(C)c2C(c2ccccn2)N2CCOCC2)cc1 (configuration not stated),nt,nt,nt,nt,-10,nt
CCn1c(SCCC(=O)Nc2ccccc2)nnc1-c1ccc(OC)cc1,2053,0,-2,12,-2,-2
CCOC(=O)C(C)Sc1ncc(OC)c(Sc2ccc(Cl)cc2)n1 (configuration not stated),24632*,-6,-2,-8,-58,-10
O=C1C2CC=CCC2C(=O)N1CC(=O)N(Cc1ccccc1)C1CCS(=O)(=O)C1 (configuration not stated),22395*,1,-4,6,-1,4
Cc1cc(C)n(-c2nc3ccccc3c3nc(C)nn23)n1,4504,-1,-4,-13,104*,-3
Cn1cccc1C(=O)N1CCN(c2cc3c(nn2)CCCC3)CC1,nt,nt,nt,nt,-11,nt
Cc1cccn2c(=O)c(/C=N/O)c(N3CCCC3)nc12,16881*,?,-1,4,nt,-3
CC(C)c1ccc(-c2c(C#N)c(N)nc(SCC(=O)N3CCCCCC3)c2C#N)cc1,nt,nt,nt,-1,-14,nt
O=S(=O)(NCC(c1ccco1)N1CCc2ccccc21)c1ccccc1 (configuration not stated),nt,nt,nt,-2,25*!,nt
COc1ccc2nc(C)cc(SCC(=O)N/N=C/c3cccc4ccccc34)c2c1,19063*,1,-1,55*,nt,-2
C[C@H](NCc1nc2c([nH]1)c(=O)n(C)c(=O)n2C)c1ccccc1,nt,nt,nt,nt,-18,nt
O=C(Nc1nc(-c2ccccn2)cs1)c1ccc(Cl)cc1,nt,nt,nt,nt,73*,nt
S=c1[nH]nc(C2CCCCC2)n1/N=C/c1ccc(Br)cc1,3651,-2,-11,-4,nt,5
CCC1CCc2[nH]nc(C(=O)O)c2C1 (configuration not stated),8617,1,-1,-2,-1,6
CC[n+]1c(/C=C/N(C)c2ccccc2)n(-c2ccccc2)c2ccc(-c3nc4ccccc4s3)cc21,6076,18,8,68*,14,17
Cn1c(CO)cnc1SCc1c(Cl)cccc1Cl,22193*,?,-1,-14,4,-1
CSC1CCN(C(=O)CCSc2ccccc2)C1 (configuration not stated),nt,nt,nt,nt,0,nt
O=C(Nc1ccccn1)c1cc(-n2cnnc2)ccc1Cl,4892,1,-2,4,-12,1
O=C(c1ccco1)N1CCO[C@H](c2cccnc2)C1,nt,nt,nt,nt,4,nt
COc1ccc(-c2[nH]ncc2-c2cnn(-c3ccccc3)c2)c(O)c1,22408*,0,-1,-1,13,-4
